# Reference: PubChem BioAssay (NCI)
# Compounds without any hit were thinned out: in the full panel of roughly 83,000, 20% have a hit.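 Single-dose data. Exposure time 48 hours. Values below 10 considered active.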 Unmarked numbers belong to inactive results. Calls of active or inactive are those of the source.
# System: CCRF-CEM leukemia
# Test: NCI-60 one-dose screen, 48 h (100 = growth as untreated, 0 = no growth, -100 = all killed)
# Settings: 10 µM unless noted
row,Compound,growth
1,Nc1c(Br)cc2c(c1Br)Cc1cc([N+](=O)[O-])ccc1-2,95.7%
2,CCCN(CCSSCCNc1nc(N(C)O)nc(N(C)O)n1)c1nc(N(C)O)nc(N(C)O)n1,9.07% (active)
3,COC(=O)c1sccc1-c1cc(O)c(C(=O)Nc2ccccc2)s1,101%
4,N#Cc1c(-c2ccc(Cl)cc2)nc(NN=Cc2ccc[nH]2)nc1N1CCOCC1,20.8%
5,Clc1ccc(-c2nc(C(Cl)Cl)nc3cc(-c4ccccc4)nn23)cc1,53.4%
6,C/C(=N\Nc1ccccc1)c1ccc(NC2=CC(=O)c3ccccc3C2=O)cc1,62.7%
7,COc1ccc(/C=C(/C(=O)N2CCNCC2)c2cc(OC)c(OC)c(OC)c2)cc1O,15.4%
8,CCN(CC)CCCC(Cc1ccccc1)Nc1c2ccc(Cl)cc2nc2ccc(OC)cc12 (stereo not given),-0.463% (active)
9,Fc1ccc2[nH]cc(-c3nc(-c4c[nH]c5c(Cl)nccc45)cs3)c2c1,28.5%
10,Fc1ccc(/C=C/[C@@H]2C[C@@H](F)CCO2)cc1,86.8%
11,Cc1ccccc1N1CCN(C(=S)c2ccccc2)CC1,114%
12,N#Cc1ccc(/C=C/c2cn(-c3ccccc3)nc2-c2cccc([N+](=O)[O-])c2)cc1,88.3%
13,Cc1[nH]c(C(=O)Nc2ccccc2OC2CCN(CCN3CCOCC3)CC2)c(Cl)c1Cl,89.4%
14,COc1ccc(C(O)c2cc3c(N)c(C(=O)Nc4cccc5ccccc45)sc3nc2C)cc1 (stereo not given),13.2%
15,Cc1ccc(C(=O)c2ccc(CC(=O)N/N=C/c3cccc(O)c3O)n2C)cc1,13.1%
